The whole screen tested about 5,500 compounds, of which about 2,000 (36%) were called active. Another 18% or so got no clear call; they are omitted. Rule as the data show it: active = normalized growth mostly below about 0.91 (no sharp cut-off); inconclusive = no clear call, values can overlap the other calls; inactive = mostly above about 0.92. The list shows a part of the results.
Experiment: chemical genetic growth profiling, strain panel (AID 1159580);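 also: tested at 20 µM; growth read once vehicle control cultures reached saturation at 30 °C; 1 = growth at the plate median or of vehicle wells; lower values mean less growth of the strain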
Conditions: S. cerevisiae deletion strains, growth OD

Measured: normalized growth

CC(=O)NCCc1ccc(O)c(-c2c(O)c(O)c3c(c2O)C(=O)c2c(cc(O)c(C(=O)O)c2C(=O)O)C3=O)c1
inactive: locus YHR030C, strain SLT2, hits give low values 1 | locus YHR079C, strain IRE1, hits give low values 1.01 | locus YJL095W, strain BCK1, hits give low values 0.992 | locus YJR066W, strain TOR1, hits give low values 0.931 | locus YLR113W, strain HOG1, hits give low values 1.01 | locus YNL183C, strain NPR1, hits give low values 0.924 | locus YOR231W, strain MKK1, hits give low values 1.03 | locus YPL256C, strain CLN2, hits give low values 1.04

N#CC(=C(\N)Sc1ccccc1N)/C(C#N)=C(/N)Sc1ccccc1N
inactive: locus YAL013W, strain DEP1, hits give low values 0.988 | locus YAL040C, strain CLN3, hits give low values 0.974 | locus YCL061C, strain MRC1 (second series), hits give low values 1.01 | locus YDR150W, strain NUM1, hits give low values 1.01 | locus YDR363W, strain ESC2, hits give low values 1 | locus YER002W, strain NOP16, hits give low values 1 | locus YGR078C, strain PAC10, hits give low values 0.99 | locus YJR075W, strain HOC1, hits give low values 0.97 | locus YMR263W, strain SAP30, hits give low values 1 | locus YMR307W, strain GAS1, hits give low values 0.995 | locus YNL153C, strain GIM3, hits give low values 0.923 | locus YNL175C, strain NOP13, hits give low values 0.981 | locus YNL197C, strain WHI3, hits give low values 0.971 | locus YNL224C, strain SQS1, hits give low values 0.973 | locus YNL322C, strain KRE1, hits give low values 0.988 | locus YPL241C, strain CIN2, hits give low values 1.01
active: locus YOR083W, strain WHI5 (second series), hits give low values 0.763

From PubChem BioAssay AID1159580 (chemical genetic matrix, 2015)
